Results as given in PubChem BioAssay.
Values joined by “and” are separate entries in the source; they are usually repeats but may differ in a detail not shown here. Equal values may be shown once. Active and inactive are the calls of the source.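 How the source made its calls, unless noted: active means normalized viability below 100% at a tested concentration; inactive means the rest.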

Columns and labels:
[1] = stimulators of nuclear beta-catenin in C2C12, primary screen, imaging, WNT3A-conditioned medium, mouse C2C12, NPC library (AID 1117326; in the data active means nuclear beta-catenin stimulation mostly above about 4.2%, no sharp cut-off; inactive means mostly below about 10%); conditions: stronger effect = higher value
[2] = stimulators of insulin release from INS-1E, primary screen, cell-based, 5 mM glucose, NPC library (AID 1117329;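 active means compound raises insulin release from rat beta cells at 5 mM glucose, no numeric limit stated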); conditions: rat INS-1E insulin secretion, at 10 µM, stronger effect = higher value
[3] = growth inhibition of GSK3B-pretreated HCT116 cells – cell-based, CellTiter-Glo, 0.2 to 20 µM (AID 1117336;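 active means compounds lowering colon cancer cell viability after pretreatment blocking the GSK3B kinase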); conditions: HCT116 viability after GSK3B inhibitor, at 20 µM, stronger effect = higher value
[4] = inhibition of endothelial tube formation, primary screen, imaging, VEGF stimulated, CD31 staining, tube area, NPC library (AID 1117340;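 active means compound that reduces growth-factor-driven endothelial tube area in a mixed cell culture, no cutoff stated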); conditions: VEGF-stimulated ADSC/ECFC co-culture, at 10 µM, stronger effect = higher value
[5] = glucagon-like peptide 1 release enhancers, primary assay, NCI-H716 cell line, NPC library (AID 1117341;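 active means compound raises GLP1 secretion from the human gut endocrine cells, with no numeric limit stated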); conditions: NCI-H716 cells, at 10 µM, stronger effect = higher value
[6] = HCT116 colon cancer cell growth inhibition, primary screen, CellTiter-Glo luminescence, NPC library (AID 1117342;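 active means compounds that lower survival of HCT116 colon cancer cells in the luminescence readout, no numeric limit stated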); conditions: at 20 µM (top of the series)
[7] = CellTiter-Glo luminescent readout of SW480 viability loss, NPC library primary (AID 1117343;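 active means compounds that lower viability of the colon cancer cells in the luminescence readout, with no numeric limit stated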); conditions: CellTiter-Glo luminescence; at 20 µM (top of the series)
[8] = decreased DLD-1 cellular survival, CellTiter-Glo luminescent readout, NPC compound collection, primary HTS (AID 1117346;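 active means compounds that lower survival of DLD-1 colon cancer cells in the luminescence readout, no cutoff given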); conditions: DLD-1 viability, CellTiter-Glo luminescence; at 20 µM (top of the series)
[9] = tested on: Aerobactin synthetase IucA (Klebsiella pneumoniae, hypervirulent); experiment: IucA enzyme inhibition, biochemical, LOPAC library, absorbance readout (AID 1346212; call rule not given here;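 further: 100% = no compound wells and 0% = no enzyme wells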); conditions: IucA enzyme assay, absorbance (OD) readout; stronger effect = lower value;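 tested at 8 µM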
[10] = sensitizers of A549 cells to miR-34 induction, primary screen, imaging, A549 dox-inducible miR-34, nuclei and caspase counts (AID 1347080;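 active means compounds whose cell count with miR-34 switched on is under 0.7 times the count with it off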); conditions: A549 miR-34 inducible, Hoechst nuclei count, 48 h
[11] = viability rescue of complex I mutant cybrids, primary screen, cell-based, galactose medium, ATP luminescence (AID 1645843;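 active means z-score of at least 1.8 in each of two replicates, scored against plate mean and spread of sample wells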;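 further: positive z means more ATP and so rescue of galactose-driven cybrid death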); conditions: complex I mutant cybrid cells, 72 h, stronger effect = higher value
[12] = survival rescue of mitochondrial mutant cells in low glucose, primary screen, MELAS cybrids, Rieske KO mouse fibroblasts, CellTiter-Glo (AID 1508586;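 active means mean z-score across replicates of 1.96 or higher in either the MELAS or the Rieske mutant cell line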;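 further: z relative to plate mean and SD of compound and empty wells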)
[13] = ovarian cancer cell viability with rucaparib, profiling panel, oncology-focused library, rucaparib conditional (AID 1508598); conditions: patient-derived ovarian cancer cells, CellTiter-Glo viability, 144 h, stronger effect = lower value
[14] = differential killing of epithelial or mesenchymal cells, primary screen, imaging, PC-3E GFP, TEM4-18 mCherry, co-culture (AID 1345086;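 active means compounds killing one labelled cell type while sparing the other, by normalised counts and ratio limits, not self-fluorescent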;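 further: cells exposed to compound for 72 h before imaging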;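 on red/green cell ratio (normalised): normalised mesenchymal count divided by normalised epithelial count so high means epithelial killing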); conditions: imaging cell counts, at 1 µM
[15] = molecular target: NAD(+) hydrolase SARM1 (Homo sapiens) (UniProt Q6SZW1); experiment: SARM1 TIR NADase inhibitors, cell lysate, NAD-Glo luminescence (AID 1508614;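 active means compound whose remaining NAD level is above about 45 nM, limit read from the data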); conditions: SAM-TIR HEK293T lysate NADase, at 1 µM, stronger effect = higher value
Sequence of NAD(+) hydrolase SARM1 (Homo sapiens) (Q6SZW1 whole entry, looked up, the tested form may be a part): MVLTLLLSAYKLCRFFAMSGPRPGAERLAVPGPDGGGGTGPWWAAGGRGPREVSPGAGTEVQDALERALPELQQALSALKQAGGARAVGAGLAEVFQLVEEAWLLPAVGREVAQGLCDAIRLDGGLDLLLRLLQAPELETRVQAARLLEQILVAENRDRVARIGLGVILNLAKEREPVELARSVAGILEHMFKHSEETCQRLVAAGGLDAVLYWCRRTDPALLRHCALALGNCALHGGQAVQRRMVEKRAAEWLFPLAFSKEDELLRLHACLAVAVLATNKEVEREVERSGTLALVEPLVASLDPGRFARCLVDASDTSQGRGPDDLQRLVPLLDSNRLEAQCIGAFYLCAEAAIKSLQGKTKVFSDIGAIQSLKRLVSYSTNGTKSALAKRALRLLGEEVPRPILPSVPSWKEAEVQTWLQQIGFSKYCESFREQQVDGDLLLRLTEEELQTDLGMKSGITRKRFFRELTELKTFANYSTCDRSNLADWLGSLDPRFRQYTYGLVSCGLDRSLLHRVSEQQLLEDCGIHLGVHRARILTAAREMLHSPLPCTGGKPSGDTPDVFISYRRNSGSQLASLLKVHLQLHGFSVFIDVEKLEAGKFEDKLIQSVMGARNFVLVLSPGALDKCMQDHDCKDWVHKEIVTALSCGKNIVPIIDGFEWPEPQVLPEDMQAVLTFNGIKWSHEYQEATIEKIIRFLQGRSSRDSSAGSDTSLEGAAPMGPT

[16] = molecular target: Mitogen-activated protein kinase 7 (Homo sapiens) (UniProt Q13164); experiment: ERK5 transactivation activators in reporter cells, primary screen, cell-based, HTS (AID 1508626;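 active means luciferase signal above three times the same-plate solvent-only control wells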;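 further: luciferase driven by Gal4-ERK5 fusion binding five Gal4 sites before minimal TATA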); conditions: HeLa Gal4-ERK5 transactivation, 18 h, at 5 µM, stronger effect = higher value
Sequence of Mitogen-activated protein kinase 7 (Homo sapiens) (Q13164 whole entry, looked up, the tested form may be a part): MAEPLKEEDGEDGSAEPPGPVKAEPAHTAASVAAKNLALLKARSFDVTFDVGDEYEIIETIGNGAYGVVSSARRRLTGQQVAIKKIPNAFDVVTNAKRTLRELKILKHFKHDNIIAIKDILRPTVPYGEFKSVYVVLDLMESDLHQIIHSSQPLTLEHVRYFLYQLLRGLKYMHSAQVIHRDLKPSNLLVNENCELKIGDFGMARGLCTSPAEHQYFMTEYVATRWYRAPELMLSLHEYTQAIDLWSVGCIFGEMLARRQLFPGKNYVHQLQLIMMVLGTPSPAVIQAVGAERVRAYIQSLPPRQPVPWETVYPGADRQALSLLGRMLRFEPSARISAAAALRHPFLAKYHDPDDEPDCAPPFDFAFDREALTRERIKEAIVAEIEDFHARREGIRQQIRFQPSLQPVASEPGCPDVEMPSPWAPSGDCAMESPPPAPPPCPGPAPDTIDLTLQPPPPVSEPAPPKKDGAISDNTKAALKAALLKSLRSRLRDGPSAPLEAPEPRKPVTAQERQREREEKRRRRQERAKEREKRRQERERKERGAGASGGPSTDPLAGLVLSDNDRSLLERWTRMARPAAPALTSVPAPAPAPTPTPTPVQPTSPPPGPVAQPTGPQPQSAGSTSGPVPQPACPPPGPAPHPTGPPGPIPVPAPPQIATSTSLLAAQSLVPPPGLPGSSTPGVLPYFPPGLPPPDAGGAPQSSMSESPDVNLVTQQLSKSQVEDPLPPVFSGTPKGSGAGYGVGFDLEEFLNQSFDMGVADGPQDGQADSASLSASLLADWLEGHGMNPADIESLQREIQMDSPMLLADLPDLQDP

[17] = measured here: relative caspase fold change +Dox/-Dox
[18] = measured here: total cells with miR-34 induction, stronger effect = lower value
[19] = measured here: total cells without miR-34 induction

CC[N+](CC)(CC)CC
0.6%: nuclear beta-catenin stimulation ([1]; stimulation, at 2 µM)
10600: cell count [10, 19]
1.25: fold change [10, 17]
active: viability decrease (inhibition) [7] 95.5%
9810: cell count [10, 18]
inactive: nuclear beta-catenin stimulation ([1]; at 10 µM) 3.6% | insulin secretion stimulation [2] 0.7% | viability decrease [3] -2% | tube area decrease [4] 1.4% | GLP1 secretion stimulation [5] -1.5% | inhibition of viability [6] -13.1% | viability decrease (inhibition) [8] 1.35% | remaining activity [9] 93.6% | fold change ([10]; stronger effect = lower value) 0.929 | z-score [11] 0.685

Cn1c(CCCC(=O)O)nc2cc(N(CCCl)CCCl)ccc21
0.9%: nuclear beta-catenin stimulation ([1]; stimulation, at 2 µM)
8630 and 6450: cell count [10, 18]
0.645 and 1.16: fold change [10, 17]
inactive: nuclear beta-catenin stimulation ([1]; at 10 µM) 3% | insulin secretion stimulation [2] 0.9% | viability decrease [3] -12.4% | GLP1 secretion stimulation [5] -0.7% | inhibition of viability [6] 6.5% | viability decrease (inhibition) [7] 18.4% | viability decrease (inhibition) [8] -5.7% | fold change ([10]; stronger effect = lower value) 1.1 and 0.89 | z-score ([12]; MELAS cybrid survival, CellTiter-Glo 48 h, stronger effect = higher value) -0.517 | viability ([13]; at 0.000305 µM, OCI-C5x cells, with rucaparib 10 µM, 100% = cells with rucaparib alone) 103% | viability ([13]; at 0.000305 µM, OCI-C5x cells, without rucaparib) 107% | viability ([13]; at 0.000305 µM, OCI-P5x cells, with rucaparib 20 µM, 100% = cells with rucaparib alone) 107% | viability ([13]; at 0.000305 µM, OCI-P5x cells, without rucaparib) 101% | viability ([13]; at 0.00122 µM, OCI-P5x cells, without rucaparib) 102% | viability ([13]; at 0.00488 µM, OCI-C5x cells, with rucaparib 10 µM, 100% = cells with rucaparib alone) 104% | viability ([13]; at 0.00488 µM, OCI-C5x cells, without rucaparib) 104% | viability ([13]; at 0.00488 µM, OCI-P5x cells, with rucaparib 20 µM, 100% = cells with rucaparib alone) 103% | viability ([13]; at 0.00488 µM, OCI-P5x cells, without rucaparib) 109% | viability ([13]; at 0.0195 µM, OCI-C5x cells, with rucaparib 10 µM, 100% = cells with rucaparib alone) 105% | viability ([13]; at 0.0195 µM, OCI-P5x cells, without rucaparib) 100% | viability ([13]; at 0.0781 µM, OCI-C5x cells, with rucaparib 10 µM, 100% = cells with rucaparib alone) 109% | viability ([13]; at 0.313 µM, OCI-C5x cells, with rucaparib 10 µM, 100% = cells with rucaparib alone) 104% | viability ([13]; at 0.313 µM, OCI-C5x cells, without rucaparib) 101% | viability ([13]; at 1.25 µM, OCI-C5x cells, with rucaparib 10 µM, 100% = cells with rucaparib alone) 124% | viability ([13]; at 5 µM, OCI-C5x cells, with rucaparib 10 µM, 100% = cells with rucaparib alone) 106% | z-score [11] 0.31
active: tube area decrease [4] 44.6% | viability ([13]; at 0.00122 µM, OCI-C5x cells, with rucaparib 10 µM, 100% = cells with rucaparib alone) 97.3% | viability ([13]; at 0.00122 µM, OCI-C5x cells, without rucaparib) 99.1% | viability ([13]; at 0.00122 µM, OCI-P5x cells, with rucaparib 20 µM, 100% = cells with rucaparib alone) 99.9% | viability ([13]; at 0.0195 µM, OCI-C5x cells, without rucaparib) 99.7% | viability ([13]; at 0.0195 µM, OCI-P5x cells, with rucaparib 20 µM, 100% = cells with rucaparib alone) 93.4% | viability ([13]; at 0.0781 µM, OCI-C5x cells, without rucaparib) 97.6% | viability ([13]; at 0.0781 µM, OCI-P5x cells, with rucaparib 20 µM, 100% = cells with rucaparib alone) 92.7% | viability ([13]; at 0.0781 µM, OCI-P5x cells, without rucaparib) 96.4% | viability ([13]; at 0.313 µM, OCI-P5x cells, with rucaparib 20 µM, 100% = cells with rucaparib alone) 95% | viability ([13]; at 0.313 µM, OCI-P5x cells, without rucaparib) 74.7% | viability ([13]; at 1.25 µM, OCI-C5x cells, without rucaparib) 97.4% | viability ([13]; at 1.25 µM, OCI-P5x cells, with rucaparib 20 µM, 100% = cells with rucaparib alone) 92.4% | viability ([13]; at 1.25 µM, OCI-P5x cells, without rucaparib) 79.4% | viability ([13]; at 5 µM, OCI-C5x cells, without rucaparib) 93% | viability ([13]; at 5 µM, OCI-P5x cells, with rucaparib 20 µM, 100% = cells with rucaparib alone) 80.1% | viability ([13]; at 5 µM, OCI-P5x cells, without rucaparib) 84.8%
-0.135: z-score ([12]; Rieske KO mouse fibroblast survival, CellTiter-Glo 72 h)
7880 and 7250: cell count [10, 19]

CCOC(=O)CC(SP(=S)(OC)OC)C(=O)OCC (stereo unspecified)
8640: cell count [10, 19]
0.964: fold change [10, 17]
1.11: normalised cell number ([14]; measured here: epithelial PC-3E GFP cell survival)
inactive: nuclear beta-catenin stimulation ([1]; at 10 µM) 1% | insulin secretion stimulation [2] -1.5% | viability decrease [3] -29.7% | tube area decrease [4] 18% | GLP1 secretion stimulation [5] 0.7% | inhibition of viability [6] -0.33% | viability decrease (inhibition) [7] 27% | viability decrease (inhibition) [8] -18% | red/green cell ratio (normalised) ([14]; actives lie on both sides) 1.05 | fold change ([10]; stronger effect = lower value) 0.857 | remaining NAD [15] 10 nM | luciferase signal [16] 52 AU
7400: cell count [10, 18]
-0.1%: nuclear beta-catenin stimulation ([1]; stimulation, at 2 µM)
1.16: normalised cell number ([14]; measured here: mesenchymal TEM4-18 mCherry cell survival)
